Measurements published in PubChem BioAssay (NCI).
This is part of a sample that, as a whole, favours compounds with a hit. Of some 83,000 tested, about 20% had one in any assay.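 Cell lines were cultured in 96-well plates, exposed to a single compound concentration, and assessed for percent growth 48 hours later.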 Activity calls are given as the source filed them. The calls were made as follows: active = growth percent below 10; inactive = the rest.

Tests used:
Assay in all cases: NCI-60 one-dose screen, 48 h (100 = growth as untreated, 0 = no growth, -100 = all killed)
Details in all cases: 10 µM
SR leukemia = test system: SR leukemia
RPMI-8226 leukemia = test system: RPMI-8226 leukemia
OVCAR-8 ovarian = test system: OVCAR-8 ovarian
OVCAR-5 ovarian = test system: OVCAR-5 ovarian
OVCAR-4 ovarian = test system: OVCAR-4 ovarian
SK-OV-3 ovarian = test system: SK-OV-3 ovarian
IGROV1 ovarian = test system: IGROV1 ovarian
OVCAR-3 ovarian = test system: OVCAR-3 ovarian
HS 578T breast = test system: HS 578T breast
NCI/ADR-RES ovarian = test system: NCI/ADR-RES ovarian
T-47D breast = test system: T-47D breast
BT-549 breast = test system: BT-549 breast
MDA-MB-435 melanoma = test system: MDA-MB-435 melanoma
SW-620 colon = test system: SW-620 colon
MCF7 breast = test system: MCF7 breast
HCT-116 colon = test system: HCT-116 colon
HCC-2998 colon = test system: HCC-2998 colon
KM12 colon = test system: KM12 colon

Measured: growth

COc1cc(-c2csc(NC(=O)Nc3cc(C(F)(F)F)cc(C(F)(F)F)c3)n2)cc(OC)c1OC
inactive: SR leukemia 16.5% | OVCAR-8 ovarian 19.4% | OVCAR-5 ovarian 30.4% | OVCAR-4 ovarian 21.1% | IGROV1 ovarian 35.1% | HS 578T breast 31.2% | NCI/ADR-RES ovarian 10.4% | MDA-MB-435 melanoma 13% | SW-620 colon 26.5% | HCC-2998 colon 22.4% | KM12 colon 18.7%
active: RPMI-8226 leukemia -6.92% | SK-OV-3 ovarian 0.491% | OVCAR-3 ovarian -3.97% | T-47D breast -8.28% | BT-549 breast 0.972% | MCF7 breast 2.97% | HCT-116 colon 0.288%

NC(CSC(c1ccccc1)(c1ccccc1)c1cccc2ccccc12)C(=O)O (stereo unspecified)
inactive: SR leukemia 112% | RPMI-8226 leukemia 89.2% | OVCAR-8 ovarian 95.1% | OVCAR-5 ovarian 101% | OVCAR-4 ovarian 95.4% | SK-OV-3 ovarian 106% | IGROV1 ovarian 98.1% | OVCAR-3 ovarian 98.6% | HS 578T breast 92.5% | NCI/ADR-RES ovarian 97.6% | T-47D breast 103% | BT-549 breast 91.7% | MDA-MB-435 melanoma 90.9% | SW-620 colon 97.8% | MCF7 breast 105% | HCT-116 colon 85.7% | HCC-2998 colon 103% | KM12 colon 91.9%

C[N+]1(CCCCC[N+]2(C)CCCC2)CCCC1
inactive: SR leukemia 97.4% | RPMI-8226 leukemia 61.7% | OVCAR-8 ovarian 78.1% | OVCAR-5 ovarian 72.9% | OVCAR-4 ovarian 97.4% | SK-OV-3 ovarian 68.9% | IGROV1 ovarian 105% | OVCAR-3 ovarian 107% | HS 578T breast 106% | NCI/ADR-RES ovarian 75% | T-47D breast 101% | BT-549 breast 77.8% | MDA-MB-435 melanoma 98.6% | SW-620 colon 98.3% | MCF7 breast 95.2% | HCT-116 colon 107% | HCC-2998 colon 119% | KM12 colon 102%

O=C(Nc1ccc(F)cc1)c1cc2ccccc2cc1O
inactive: SR leukemia 43.2% | RPMI-8226 leukemia 37.9% | OVCAR-8 ovarian 82.7% | OVCAR-5 ovarian 100% | OVCAR-4 ovarian 57.8% | SK-OV-3 ovarian 52.2% | IGROV1 ovarian 68.4% | OVCAR-3 ovarian 84.6% | HS 578T breast 87.9% | NCI/ADR-RES ovarian 75.9% | T-47D breast 46.3% | BT-549 breast 72.4% | MDA-MB-435 melanoma 86.3% | SW-620 colon 90.9% | MCF7 breast 58.5% | HCT-116 colon 77.9% | HCC-2998 colon 104% | KM12 colon 69.2%

Cc1ccc(S(=O)(=O)N/N=C2\CCCc3ccccc32)cc1
inactive: SR leukemia 110% | RPMI-8226 leukemia 94.3% | OVCAR-8 ovarian 95.2% | OVCAR-5 ovarian 90% | OVCAR-4 ovarian 95.8% | SK-OV-3 ovarian 111% | IGROV1 ovarian 113% | OVCAR-3 ovarian 113% | HS 578T breast 95% | NCI/ADR-RES ovarian 96.7% | T-47D breast 94% | BT-549 breast 115% | MDA-MB-435 melanoma 101% | SW-620 colon 101% | MCF7 breast 92.1% | HCT-116 colon 114% | HCC-2998 colon 108% | KM12 colon 111%

S=C(NCc1ccccc1)NCc1ccccc1
inactive: SR leukemia 98.4% | RPMI-8226 leukemia 100% | OVCAR-8 ovarian 94.7% | OVCAR-5 ovarian 108% | OVCAR-4 ovarian 102% | SK-OV-3 ovarian 99.2% | IGROV1 ovarian 97.4% | OVCAR-3 ovarian 98.5% | HS 578T breast 96.1% | NCI/ADR-RES ovarian 99.5% | T-47D breast 94.6% | BT-549 breast 95.4% | MDA-MB-435 melanoma 101% | SW-620 colon 100% | MCF7 breast 96.3% | HCT-116 colon 97.3% | HCC-2998 colon 111% | KM12 colon 102%

N#Cc1c(-c2ccc(Cl)cc2)csc1NC(=O)Nc1ccc(Cl)c(C(F)(F)F)c1
active: SR leukemia -15.1% | RPMI-8226 leukemia 1.61% | OVCAR-4 ovarian -26.4% | OVCAR-3 ovarian -19.7% | NCI/ADR-RES ovarian 8.74% | T-47D breast -17.7% | BT-549 breast 6.57% | MCF7 breast 3.1% | HCT-116 colon -14.7%
inactive: OVCAR-8 ovarian 23% | OVCAR-5 ovarian 60.2% | SK-OV-3 ovarian 19.9% | IGROV1 ovarian 22.1% | HS 578T breast 29.6% | MDA-MB-435 melanoma 26% | SW-620 colon 11.1% | HCC-2998 colon 19.8% | KM12 colon 10.4%

CC(C)C[C@H](NC(=O)Cn1cccc(CNC(=O)c2ccccc2)c1=O)B(O)O
inactive: SR leukemia 16.4% | OVCAR-8 ovarian 54.4% | OVCAR-5 ovarian 38.8% | OVCAR-4 ovarian 36.7% | SK-OV-3 ovarian 58.5% | IGROV1 ovarian 51.5% | HS 578T breast 16.6% | NCI/ADR-RES ovarian 103% | BT-549 breast 24.1% | MCF7 breast 30.2%
active: RPMI-8226 leukemia 0.606% | OVCAR-3 ovarian -43.2% | T-47D breast -18.5% | MDA-MB-435 melanoma -54.5% | SW-620 colon 6.53% | HCT-116 colon 2.43% | HCC-2998 colon -34.8% | KM12 colon -12.5%

COc1cc(OC)c2c(=O)c(O)c(-c3ccccc3)oc2c1
inactive: SR leukemia 40.1% | RPMI-8226 leukemia 68.9% | OVCAR-8 ovarian 61.9% | OVCAR-5 ovarian 89% | OVCAR-4 ovarian 65.3% | SK-OV-3 ovarian 81.1% | IGROV1 ovarian 78.8% | OVCAR-3 ovarian 68.4% | HS 578T breast 88.9% | NCI/ADR-RES ovarian 65.9% | T-47D breast 92.1% | BT-549 breast 85.6% | MDA-MB-435 melanoma 86.9% | SW-620 colon 77.7% | MCF7 breast 70.1% | HCT-116 colon 63.1% | HCC-2998 colon 83.9% | KM12 colon 78.7%

CCOC(=O)c1cc(C(=O)c2cc(OC)cc(OC)c2)n2ncc3ccccc3c12
inactive: RPMI-8226 leukemia 33% | OVCAR-8 ovarian 34.4% | OVCAR-5 ovarian 55.2% | SK-OV-3 ovarian 37.6% | IGROV1 ovarian 43.5% | HS 578T breast 17.8% | NCI/ADR-RES ovarian 19.1% | T-47D breast 12.8% | BT-549 breast 27.3% | MCF7 breast 15.9% | HCC-2998 colon 69.1% | KM12 colon 25.9%
active: SR leukemia 4.68% | OVCAR-4 ovarian -18% | OVCAR-3 ovarian -13.5% | MDA-MB-435 melanoma 4.07% | SW-620 colon 8.21% | HCT-116 colon 4.23%

Cc1ccccc1N1C(=O)c2cc(S(N)(=O)=O)c(Cl)cc2NC1C (stereo unspecified)
inactive: SR leukemia 87.1% | RPMI-8226 leukemia 106% | OVCAR-8 ovarian 108% | OVCAR-5 ovarian 108% | OVCAR-4 ovarian 111% | SK-OV-3 ovarian 128% | IGROV1 ovarian 111% | OVCAR-3 ovarian 109% | HS 578T breast 111% | NCI/ADR-RES ovarian 103% | T-47D breast 104% | BT-549 breast 96.6% | MDA-MB-435 melanoma 112% | SW-620 colon 108% | MCF7 breast 94.2% | HCT-116 colon 102% | HCC-2998 colon 107% | KM12 colon 108%

COc1cc(-c2nn(-c3cccc(NC(=O)CN4CCOCC4)c3)cc2-c2cccnc2)ccc1Cl
active: MDA-MB-435 melanoma 6.77%
inactive: SR leukemia 37.3% | RPMI-8226 leukemia 60.5% | OVCAR-8 ovarian 76.4% | OVCAR-5 ovarian 108% | OVCAR-4 ovarian 101% | SK-OV-3 ovarian 95.8% | IGROV1 ovarian 79.6% | OVCAR-3 ovarian 77.2% | HS 578T breast 76.3% | NCI/ADR-RES ovarian 59% | T-47D breast 72.2% | BT-549 breast 62.2% | SW-620 colon 62.2% | MCF7 breast 62.4% | HCT-116 colon 82.7% | HCC-2998 colon 112% | KM12 colon 71.9%

COc1ccc(/C=C2\CCCC3=C2N=C2SC(C)=CN2C3c2ccc(OC)cc2)cc1 (stereo unspecified)
inactive: SR leukemia 100% | RPMI-8226 leukemia 71.2% | OVCAR-8 ovarian 95.2% | OVCAR-5 ovarian 105% | OVCAR-4 ovarian 97% | SK-OV-3 ovarian 101% | IGROV1 ovarian 111% | OVCAR-3 ovarian 102% | HS 578T breast 91% | NCI/ADR-RES ovarian 96.3% | T-47D breast 108% | BT-549 breast 105% | MDA-MB-435 melanoma 90% | SW-620 colon 99.6% | MCF7 breast 88.8% | HCT-116 colon 93.4% | HCC-2998 colon 111% | KM12 colon 108%

Cc1ccc2nc(Cl)c(-c3nc4ccccc4o3)cc2c1
inactive: SR leukemia 88.6% | RPMI-8226 leukemia 97.8% | OVCAR-8 ovarian 99.4% | OVCAR-5 ovarian 97.8% | OVCAR-4 ovarian 99.3% | SK-OV-3 ovarian 104% | IGROV1 ovarian 79.2% | OVCAR-3 ovarian 98.3% | HS 578T breast 98.6% | NCI/ADR-RES ovarian 89.4% | T-47D breast 83.9% | BT-549 breast 88.5% | MDA-MB-435 melanoma 99.8% | SW-620 colon 103% | MCF7 breast 92.4% | HCT-116 colon 97.3% | HCC-2998 colon 87.8% | KM12 colon 89.5%

COc1cc(CNC(=O)C2CSC3(C)c4ccccc4C(=O)N23)cc(OC)c1OC (stereo unspecified)
inactive: SR leukemia 77.4% | RPMI-8226 leukemia 90.2% | OVCAR-8 ovarian 92.4% | OVCAR-5 ovarian 102% | OVCAR-4 ovarian 97% | SK-OV-3 ovarian 104% | IGROV1 ovarian 107% | OVCAR-3 ovarian 112% | HS 578T breast 94.1% | NCI/ADR-RES ovarian 102% | T-47D breast 87.2% | BT-549 breast 108% | MDA-MB-435 melanoma 105% | SW-620 colon 101% | MCF7 breast 93.7% | HCT-116 colon 98.1% | HCC-2998 colon 95.5% | KM12 colon 106%

Oc1cccc(-c2nc3sccn3c2-c2ccncn2)c1
inactive: SR leukemia 60.1% | RPMI-8226 leukemia 118% | OVCAR-8 ovarian 102% | OVCAR-5 ovarian 119% | OVCAR-4 ovarian 114% | SK-OV-3 ovarian 88.4% | IGROV1 ovarian 91.2% | OVCAR-3 ovarian 114% | HS 578T breast 81.7% | NCI/ADR-RES ovarian 94% | T-47D breast 108% | BT-549 breast 110% | MDA-MB-435 melanoma 46% | SW-620 colon 108% | MCF7 breast 76.7% | HCT-116 colon 97.3% | HCC-2998 colon 111% | KM12 colon 107%

CCc1cc(Cl)c(OC)c(C(=O)NCC2CCCN2CC)c1O (stereo unspecified)
inactive: SR leukemia 81.6% | RPMI-8226 leukemia 95.8% | OVCAR-8 ovarian 92.5% | OVCAR-5 ovarian 88.2% | OVCAR-4 ovarian 86.5% | SK-OV-3 ovarian 79.9% | IGROV1 ovarian 98.4% | OVCAR-3 ovarian 100% | HS 578T breast 88.7% | NCI/ADR-RES ovarian 94.2% | T-47D breast 80.9% | BT-549 breast 89.2% | MDA-MB-435 melanoma 92.7% | SW-620 colon 91.7% | MCF7 breast 95.8% | HCT-116 colon 88.5% | HCC-2998 colon 96.4% | KM12 colon 101%
